Consider five molecules from PubChem BioAssay.

Each structure is given as a SMILES string. The source made the active and inactive calls.

The test system of assay [1] is Plasmodium falciparum Sir2 (PF13_0152, Sir2A). The experiment in a line: Plasmodium falciparum Sir2A binding compounds – biochemical, small-molecule microarray, 635 nm fluorescence, primary screen (AID 1098).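 Note: score merges spot fluorescence intensity with its signal-to-noise ratio.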 To be noted: fluorescence 635 nm, higher = more signal.
Assay [2] in a line: probe aDKK1 binding to arrayed compounds – biochemical, biotinylated probe, 635/667 nm fluorescence, primary screen (AID 1099).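 Note: score merges 667nm spot fluorescence with signal to noise across triplicate slides.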 To be noted: small-molecule microarray, higher = more signal.
Assay [3] can be described thus: probe aCHRDL2 binding to arrayed compounds – biochemical, biotinylated probe, 635/667 nm fluorescence, primary screen (AID 1100). To be noted: small-molecule microarray, higher = more signal.
Assay [4] in a line: change in splice reporter luminescence, either direction, cell-based, HEK293, spliceosome inhibition project, primary screen (AID 1101).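 Note: HEK293 cells carrying a splicing-competent luciferase reporter gene; test concentration not given here.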 Particulars: HEK293 splicing luciferase reporter, 24 h, higher = more signal, called active from +8 up or from −8 down.
Assay [5] concerns the target Fibroblast growth factor 10 (Homo sapiens) (UniProt O15520). The experiment in a line: compounds binding fibroblast growth factor 10 – biochemical, small-molecule microarray, 635 nm fluorescence, primary screen (AID 1102). Particulars: FGF10 binding, fluorescence 635 nm, higher = more signal.
Assay [6] has as its system glycogen synthase kinase-3 (GSK3A per assay name; protocol says GSK3B). Description: compounds binding glycogen synthase kinase-3 – biochemical, small-molecule microarray, 635 nm fluorescence, GSK3A, primary screen (AID 1103). Note: the record names both GSK3A and GSK3B. Particulars: fluorescence 635 nm, higher = more signal.
For assay [7], the target named is Epidermal growth factor receptor (Homo sapiens) (UniProt P00533). Description: compounds binding epidermal growth factor receptor – biochemical, small-molecule microarray, 635 nm fluorescence, primary screen (AID 1104).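 Note: score merges 667 nm emission intensity with spot signal to noise over triplicate slides.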 To be noted: EGFR binding, higher = more signal.
Epidermal growth factor receptor (Homo sapiens), sequence (P00533 whole entry, looked up): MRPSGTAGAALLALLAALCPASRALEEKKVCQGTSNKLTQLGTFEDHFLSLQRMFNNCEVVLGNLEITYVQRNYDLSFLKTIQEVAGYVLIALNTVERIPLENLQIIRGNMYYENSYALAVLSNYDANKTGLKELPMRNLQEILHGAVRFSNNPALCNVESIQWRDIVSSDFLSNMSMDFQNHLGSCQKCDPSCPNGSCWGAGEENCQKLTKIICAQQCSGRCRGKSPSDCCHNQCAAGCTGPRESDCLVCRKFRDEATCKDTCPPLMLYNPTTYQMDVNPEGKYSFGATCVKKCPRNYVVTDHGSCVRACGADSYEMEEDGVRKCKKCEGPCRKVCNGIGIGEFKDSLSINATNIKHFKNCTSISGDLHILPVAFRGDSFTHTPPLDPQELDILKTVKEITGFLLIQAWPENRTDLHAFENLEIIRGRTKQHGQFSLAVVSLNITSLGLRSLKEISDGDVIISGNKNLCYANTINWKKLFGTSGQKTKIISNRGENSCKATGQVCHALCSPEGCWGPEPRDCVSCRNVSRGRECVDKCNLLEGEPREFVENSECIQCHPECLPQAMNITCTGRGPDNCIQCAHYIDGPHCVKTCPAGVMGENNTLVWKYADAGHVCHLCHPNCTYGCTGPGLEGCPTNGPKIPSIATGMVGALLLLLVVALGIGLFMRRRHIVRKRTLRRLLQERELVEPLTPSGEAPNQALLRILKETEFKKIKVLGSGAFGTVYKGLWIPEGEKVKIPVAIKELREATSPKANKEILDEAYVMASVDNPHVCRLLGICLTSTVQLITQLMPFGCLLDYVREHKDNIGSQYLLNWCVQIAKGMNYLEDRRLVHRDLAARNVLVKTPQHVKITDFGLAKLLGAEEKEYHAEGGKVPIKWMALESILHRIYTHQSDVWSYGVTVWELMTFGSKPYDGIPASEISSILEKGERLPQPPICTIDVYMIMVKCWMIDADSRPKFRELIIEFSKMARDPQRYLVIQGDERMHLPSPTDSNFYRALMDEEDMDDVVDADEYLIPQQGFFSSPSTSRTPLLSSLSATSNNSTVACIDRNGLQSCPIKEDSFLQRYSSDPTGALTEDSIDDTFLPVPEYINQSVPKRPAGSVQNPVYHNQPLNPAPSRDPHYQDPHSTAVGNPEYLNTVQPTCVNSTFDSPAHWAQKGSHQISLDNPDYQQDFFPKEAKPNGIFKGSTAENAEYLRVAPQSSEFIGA
For assay [8], the target named is Follistatin-related protein 3 (Homo sapiens) (UniProt O95633). The experiment in a line: compounds binding follistatin-related protein 3 – biochemical, small-molecule microarray, 635 nm fluorescence, primary screen (AID 1105).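 Note: score merges emission near 667 nm and signal to noise per printed spot across three slides.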 To be noted: FSTL3 binding, higher = more signal.
Follistatin-related protein 3 (Homo sapiens), sequence (O95633 whole entry, looked up): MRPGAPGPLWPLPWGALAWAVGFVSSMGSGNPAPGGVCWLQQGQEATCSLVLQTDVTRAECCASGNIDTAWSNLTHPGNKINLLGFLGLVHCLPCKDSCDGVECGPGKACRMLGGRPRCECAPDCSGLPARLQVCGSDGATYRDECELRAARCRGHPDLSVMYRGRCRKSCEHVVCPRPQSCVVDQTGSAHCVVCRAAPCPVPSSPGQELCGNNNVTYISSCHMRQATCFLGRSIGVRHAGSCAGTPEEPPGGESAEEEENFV
The target of assay [9] is Dickkopf-related protein 1 (Homo sapiens) (UniProt O94907). The experiment in a line: small molecules binding DKK1 protein – biochemical, small-molecule microarray, 635 nm fluorescence scan, primary screen (AID 1106).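 Note: score merges emission near 667 nm with signal to noise over three replicate slides.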 To be noted: higher = more signal.
Dickkopf-related protein 1 (Homo sapiens), sequence (O94907 whole entry, looked up): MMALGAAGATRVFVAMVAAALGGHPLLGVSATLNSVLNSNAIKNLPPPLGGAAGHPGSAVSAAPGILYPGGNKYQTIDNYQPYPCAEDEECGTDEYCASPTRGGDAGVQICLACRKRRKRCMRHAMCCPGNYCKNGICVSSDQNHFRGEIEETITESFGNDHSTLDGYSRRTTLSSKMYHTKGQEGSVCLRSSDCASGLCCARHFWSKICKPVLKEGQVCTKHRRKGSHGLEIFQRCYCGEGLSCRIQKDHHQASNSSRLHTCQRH
The test system of assay [10] is Inhibin beta A chain (activin A). Description: small molecules binding activin A – biochemical, small-molecule microarray, 635 nm fluorescence scan, primary screen (AID 1107).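 Note: mouse activin A protein probed at 4.33 µg/mL on printed slides; score merges bound-protein fluorescence near 667 nm with spot signal-to-noise.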 To be noted: INHBA, higher = more signal.
Assay [11] concerns Human papillomavirus type 1a protein E7 (residues 44-93). Description: small molecules binding HPV E7 44-93 – biochemical, small-molecule microarray, residues 44-93, 635 nm fluorescence, primary screen (AID 1108).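 Note: E7 fragment applied at 1 µg/mL in TBST for 1 h at 4 C; score combines spot fluorescence with its signal to noise ratio.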 Particulars: fluorescence 635 nm, higher = more signal.
Assay [12] is described as follows: hepatitis C replication reporter changes, two-sided – Huh7 cells, luciferase reporter, HCV replication inhibitor project, primary screen (AID 1109).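 Note: huh7 hepatoma cells harbouring a luciferase neomycin HCV replicon reporter; luciferase luminescence as measure of HCV replicon replication; test concentration not given here.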 To be noted: Huh7 HCV replicon luciferase reporter, 48 h; higher = more signal.
Assay [13] addresses Left-right determination factor 2 (Homo sapiens) (UniProt O00292). Description: small molecules binding LEFTY2 protein – biochemical, small-molecule microarray, 635 nm fluorescence scan, primary screen (AID 1110). To be noted: higher = more signal.
The target in assay [14] is Calmodulin-1 (Homo sapiens) (UniProt P0DP23). Description: small molecules binding calmodulin-1 with EGTA – biochemical, small-molecule microarray, Cy5-labelled CALM1, profiling panel (AID 1111).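 Note: labelled calmodulin applied in Tris saline Tween buffer holding calcium plus EGTA and DTT.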 To be noted: Cy5-CALM1 binding fluorescence, higher = more signal.
Assay [15] has the same target. The experiment in a line: small molecules binding Ca-loaded calmodulin-1 – biochemical, small-molecule microarray, Cy5-labelled CALM1, plus calcium, artefact control for SMM control-protein annotation, profiling panel (AID 1112).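 Note: score merges spot fluorescence with signal to noise from triplicate slides.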 Particulars: Cy5-CALM1 binding fluorescence, higher = more signal.
Assay [16] is described as follows: probe aWnt5a binding to arrayed compounds – biochemical, biotinylated probe, 635/667 nm fluorescence, primary screen (AID 1113).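 Note: score merges 667 nm fluorescence intensity with signal-to-noise per printed feature.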 Particulars: small-molecule microarray, higher = more signal.
The nature of assay [17]: probe aShh binding to arrayed compounds – biochemical, biotinylated probe, 635/667 nm fluorescence, primary screen (AID 1114).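 Note: probe is biotin-labelled aShh protein from a stem cell growth factor screen; measures binding of labelled protein to compounds printed on the slide; score merges feature fluorescence at 667 nm with signal-to-noise.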 Particulars: small-molecule microarray, higher = more signal.
Assay [18] is described as follows: probe aNog binding to arrayed compounds – biochemical, biotinylated probe, 635/667 nm fluorescence, primary screen (AID 1115).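 Note: probe is biotinylated aNog protein used at 0.15 µg/mL for 1 h at 4 C; z-score combines 667 nm fluorescence of each spot with its signal to noise.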 To be noted: small-molecule microarray, higher = more signal.
Assay [19] concerns the target Torsin-1A-interacting protein 1 (Homo sapiens) (UniProt Q5JTV8). Description: compound microarray binding of lysate hLAP1 – cell lysate, small-molecule microarray, COS7 lysate, 635/667 nm fluorescence, primary screen (AID 1116). Particulars: 635 nm fluorescence, higher = more signal.
Assay [20] deals with Alpha-bungarotoxin (Bungarus multicinctus) (UniProt P60615). The experiment in a line: compounds binding labelled alpha-BTX control protein – biochemical, small-molecule microarray, Alexa647 label, 635/667 nm fluorescence, artefact control for SMM control protein annotation, profiling panel (AID 1117). Particulars: alpha-BTX-A647 binding fluorescence, higher = more signal.
Alpha-bungarotoxin (Bungarus multicinctus), sequence (P60615 whole entry, looked up): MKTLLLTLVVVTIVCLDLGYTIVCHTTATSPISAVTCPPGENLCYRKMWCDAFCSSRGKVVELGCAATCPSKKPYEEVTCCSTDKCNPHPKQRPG

Torsin-1A-interacting protein 1 (Homo sapiens), sequence (Q5JTV8 whole entry, looked up): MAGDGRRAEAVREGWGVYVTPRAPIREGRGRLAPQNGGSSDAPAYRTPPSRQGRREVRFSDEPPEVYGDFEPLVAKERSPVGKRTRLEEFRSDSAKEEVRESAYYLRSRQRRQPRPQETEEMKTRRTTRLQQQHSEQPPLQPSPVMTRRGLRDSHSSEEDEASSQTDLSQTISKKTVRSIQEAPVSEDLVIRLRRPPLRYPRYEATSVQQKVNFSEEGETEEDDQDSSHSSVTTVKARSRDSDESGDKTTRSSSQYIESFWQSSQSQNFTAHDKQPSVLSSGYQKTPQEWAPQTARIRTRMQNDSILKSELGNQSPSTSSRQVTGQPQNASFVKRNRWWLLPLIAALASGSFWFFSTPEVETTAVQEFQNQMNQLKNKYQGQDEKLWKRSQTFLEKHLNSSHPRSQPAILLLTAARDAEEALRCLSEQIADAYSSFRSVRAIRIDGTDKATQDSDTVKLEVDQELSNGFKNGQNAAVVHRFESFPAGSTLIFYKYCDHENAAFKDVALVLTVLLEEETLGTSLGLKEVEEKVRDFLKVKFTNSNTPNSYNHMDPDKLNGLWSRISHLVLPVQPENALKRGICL
Fibroblast growth factor 10 (Homo sapiens), sequence (O15520 whole entry, looked up): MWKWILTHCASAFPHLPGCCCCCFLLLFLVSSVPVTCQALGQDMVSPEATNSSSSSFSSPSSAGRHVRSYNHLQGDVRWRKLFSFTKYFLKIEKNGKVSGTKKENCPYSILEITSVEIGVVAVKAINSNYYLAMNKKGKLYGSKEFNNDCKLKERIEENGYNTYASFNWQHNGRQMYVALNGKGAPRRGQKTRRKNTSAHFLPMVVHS
Left-right determination factor 2 (Homo sapiens), sequence (O00292 whole entry, looked up): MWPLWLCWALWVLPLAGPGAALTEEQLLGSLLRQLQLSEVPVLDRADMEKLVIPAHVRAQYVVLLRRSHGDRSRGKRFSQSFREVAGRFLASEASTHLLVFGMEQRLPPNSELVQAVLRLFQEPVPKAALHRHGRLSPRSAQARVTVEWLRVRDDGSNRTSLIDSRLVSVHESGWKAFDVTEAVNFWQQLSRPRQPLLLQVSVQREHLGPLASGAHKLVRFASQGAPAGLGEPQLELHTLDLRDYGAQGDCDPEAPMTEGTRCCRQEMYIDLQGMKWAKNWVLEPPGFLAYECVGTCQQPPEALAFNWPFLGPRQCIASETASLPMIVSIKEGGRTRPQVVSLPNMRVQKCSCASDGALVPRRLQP

`COCCCNC(=O)[C@]1(CCC(=O)OC(C)(C)C)N=C(c2ccc(OCCCO)cc2)O[C@@H]1c1ccccc1N=[N+]=[N-]`: the composite z-score is 1.31 in assay [1]; 0.314 in [2]; 0.999 in assay [3]; 1.29 in assay [5]; 1.33 in assay [6]; 0.287 in [7]. In addition, the composite z-score in assay [8] was determined as 1.06; in assay [9], 0.0998; in assay [10], 0.772; in [11], 1.45; in [13] it was 0.197; in [14], 1.88. Besides, the composite z-score came out at 0.671 in assay [15]; 0.183 in assay [16]; 0.0948 in assay [17]; 1.56 in assay [18]; 1.21 in assay [19]; 1.64 in [20]. The z-score in assay [4] was -1.14 (inactive); in assay [12], 0.971.

Turning to `C#CCCCON=C1C[C@@H](O)[C@@H](O)[C@@H]2[C@@H]3C(=O)N(CCC(=O)OCC)C(=O)[C@@H]3CC[C@@H]12`, the composite z-score in assay [1] was -0.346; in assay [2], 1.17; in assay [3], 1.51; in [5], -0.0714; in [6] it was -0.493; in assay [7], -0.905. Moreover, the composite z-score in [8] is -0.911; in assay [9] it was -0.908; in [10] it was 0.459; in [11] it was -0.58; in assay [13], -0.174; in [14] it was -0.335. Moreover, the composite z-score is 0.0811 in assay [15]; -0.0748 in assay [16]; 0.246 in assay [17]; 0.206 in assay [18]; -0.221 in assay [19]; 1.04 in [20]. Also, the z-score in assay [4] was 0.907 (inactive); in assay [12] it was -2.78.

Take `COCCOC(=O)N1C(=O)[C@@]2(c3ccccc31)[C@H](C(N)=O)[C@H]1C(=O)O[C@H](c3ccccc3)[C@H](c3ccccc3)N1[C@@H]2c1ccccc1OCCO`: the composite z-score in [1] turned out to be 1.31; in [2] it was 0.756; in [3], 0.799; in assay [5], 1.23; in assay [6], 0.98; in assay [7] it was 0.483. Besides, the composite z-score in assay [8] was determined as 0.584; in assay [9] it was 0.516; in assay [10] it was 0.617; in assay [11], 1.32; in assay [13], 0.565; in [14] it was 2.3. The composite z-score in [15] is 0.668; in assay [16], -0.0118; in [17], -0.0035; in assay [18] it was 0.162; in assay [19] it was 4.3; in [20], 2.62. Besides, the z-score in assay [4] is -0.0592 (inactive); in assay [12], -2.2.

`CO[C@H]1COC(=O)[C@@H]2CCCN2C(=O)CC=C[C@@H](C)[C@H](OC)COC(=O)CC=C[C@@H]1C`: the composite z-score in assay [1] was 0.401; in [2] it was -0.569; in assay [3] it was -1.28; in [5], 1.09; in assay [6], 1.06; in assay [7], 1.64. Moreover, the composite z-score in assay [8] was 1.47; in assay [9] it was 1.63; in assay [10], 1.5; in assay [11], 0.589; in assay [13] it was 1.47; in assay [14], -2.29. In addition, the composite z-score in assay [15] was -2.06; in assay [16], -0.117; in assay [17] it was -0.0904; in assay [18] it was -0.156; in [19], -0.298; in [20] it was -0.394. For the same molecule, the z-score is -0.555 (inactive) in assay [4] and 1.34 in assay [12].

Take `CC(C)=CCCC(C)=CCON=C1[C@H]2CCn3c(=O)n(Cc4cc5c(cc4Cl)OCO5)c(=O)n3[C@H]2[C@H](O)[C@@H]2O[C@H]12`: the composite z-score in assay [1] was 0.398; in assay [2], -0.277; in assay [3], -0.248; in assay [5] it was 0.427; in assay [6], 0.173; in assay [7] it was 0.984. Besides, the composite z-score in [8] was 0.677; in assay [9] it was 0.472; in assay [10], 1.27; in assay [11], -0.118; in assay [13], 0.463; in assay [14] it was -0.175. The composite z-score in [15] is -0.591; in [16] it was 0.0388; in [17], -0.138; in assay [18] it was -0.181; in assay [19], 0.989; in [20] it was -0.112. Besides, the z-score was -0.696 (inactive) in assay [4] and -0.78 in assay [12].
